Structures are written as SMILES. Values joined by “and” are separate entries in the source; they are usually repeats but may differ in a detail not shown here. Equal values may be shown once. Inconclusive results are not listed. A call without a number means that no potency is given here. A structure can be active in one record and inactive in another. Active and inactive are the calls of the source. Calls follow the shape of the dose curve; as a rule, active = well fitted curve in the direction sought with a large enough effect in the repeat runs; inconclusive = weak or mixed curves; inactive = no such curve, though single readings can be large; an effect the other way counts as inactive or inconclusive.

One assay is described as follows: qHTS RealTime-Glo MT Cell Viability Assay in HEK293 cells - 0 hour (AID 1224880). Also: top concentration of the series differs between compounds; nearly all actives have a fitted effect of over 45% in size. To be noted: RealTime-Glo luminescence; series mostly up to 76.8 µM; activity change, negative = cytotoxicity: at the top concentration. In outline: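 Measured as luminescence from the same continuously cultured HEK293 wells at successive time points (0, 8, 16, 24, 32, 40 h) after compound addition. Reagent present from seeding; dosing at 5 h; incubation 37 C.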
With `CN(C)CCC#N`, the outcome was inactive.
In the case of `CCCOC(=O)c1ccccc1C(=O)OCCC`, the outcome was inactive.
For `CNC(=O)Oc1cccc2ccccc12`, the outcome was inactive.
For `O=C(O)C1C(C(=O)O)C2(Cl)C(Cl)=C(Cl)C1(Cl)C2(Cl)Cl` (stereo not given), the outcome was inactive.
Regarding `c1ccc2c(c1)CCCC2`, the compound was called inactive.
With `O=[N+]([O-])c1ccc(Cl)cc1`, the result was inactive.
Consider `CC(C)(C)C(=O)CCl`, for which the call was inactive.
Consider `Nc1nc(N)nc(NC2CC2)n1`, for which the compound was called inactive.
For the compound `CN(C)C(=O)C(c1ccccc1)c1ccccc1`, the call was inactive.
As to `C/C=C/c1ccc2c(c1)OCO2`, the outcome was inactive.
Regarding `COP(=S)(OC)SCN1C(=O)c2ccccc2C1=O`, the compound was called inactive.
As to `CC[N+](=O)[O-]`, the compound was called inactive.
In the case of `Sc1ccccc1`, the compound was classed as inactive.
For the compound `CCSC(=O)N1CCCCCC1`, the call was inactive.
As for `Cl[C@H]1OCCO[C@@H]1Cl`, the compound was called inactive.
On to `C=CC(=O)OCC(CC)CCCC` (stereo not given), for which the call was inactive.
Regarding `O=[N+]([O-])c1cc([As](=O)(O)O)ccc1O`, the compound was called inactive.
As for `CCOc1ccc(N)cc1`, the outcome was inactive.
As for `Nc1ccc(N)cc1`, the compound was called inactive.
Turning to `CCNc1nc(Cl)nc(NC(C)C)n1`, the call was inactive.
Turning to `C=CC#N`, the compound was called inactive.
Turning to `C=C(C)C(=O)OCC(CC)CCCC` (stereo not given), the result was inactive.
Consider `Cc1cc(Cl)ccc1OC(C)C(=O)O` (stereo not given), for which the outcome was inactive.
As to `CCCCC(CC)C(=O)Cl` (stereo not given), the result was inactive.
Consider `COc1cc(-c2ccc(N)c(OC)c2)ccc1N`, for which the compound was classed as inactive.
The same measure, in the same setting: under `O=P1(NCCCl)OCCCN1CCCl` (stereo not given) stands “inactive”; under `O=C(O)C(Br)Br`, “inactive”; under `Cc1cccc(C)c1NC(=O)CN1CCCC1=O`, “inactive”.
`[N-]=[N+]=CC(=O)OC[C@H](N)C(=O)O`: the compound was classed as inactive.
Same read-out and setting: under `OCc1ccco1` stands “inactive”.

A short description of another assay: A CellTox Green Cytotoxicity Assay to monitor cytotoxicity in HEK293 cells - 32 hour (AID 1224881). Also: nearly all actives have a fitted effect of over 40% in size. The note with it: CellTox Green fluorescence; series mostly up to 76.8 µM; cytotoxicity increase: at the top concentration. In outline: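 Homogeneous no-lysis format: HEK293 cell suspension mixed with CellTox Green reagent, seeded, incubated 5 h at 37 C/5% CO2, then dosed by pintool with compound in DMSO.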
Consider `CN(C)CCC#N`, for which the Potency entry is “inactive”.
On to `CCCOC(=O)c1ccccc1C(=O)OCCC`, for which the Potency entry is “inactive”.
Take `CNC(=O)Oc1cccc2ccccc12`: the Potency result was “inactive”.
`O=C(O)C1C(C(=O)O)C2(Cl)C(Cl)=C(Cl)C1(Cl)C2(Cl)Cl` (stereo not given): the Potency result was “inactive”.
`c1ccc2c(c1)CCCC2`: the Potency result was “inactive”.
Turning to `O=[N+]([O-])c1ccc(Cl)cc1`, the Potency result is “inactive”.
For `CC(C)(C)C(=O)CCl`, the Potency entry is “inactive”.
Regarding `Nc1nc(N)nc(NC2CC2)n1`, the Potency entry is “inactive”.
Regarding `CN(C)C(=O)C(c1ccccc1)c1ccccc1`, the Potency entry is “inactive”.
As for `C/C=C/c1ccc2c(c1)OCO2`, the “cytotoxicity increase” value was -0.48% (inactive).
With `COP(=S)(OC)SCN1C(=O)c2ccccc2C1=O`, the Potency result is “inactive”.
As for `CC[N+](=O)[O-]`, the Potency result was “inactive”.
Regarding `Sc1ccccc1`, the Potency entry was “inactive”.
Take `CCSC(=O)N1CCCCCC1`: the Potency entry was “inactive”.
As for `Cl[C@H]1OCCO[C@@H]1Cl`, the Potency result was “inactive”.
For the compound `C=CC(=O)OCC(CC)CCCC` (stereo not given), the Potency result was “inactive”.
As to `O=[N+]([O-])c1cc([As](=O)(O)O)ccc1O`, the Potency result was “inactive”.
The same measure, in the same setting: the same measure for `CCOc1ccc(N)cc1`: “inactive”; for `Nc1ccc(N)cc1`: “inactive”; for `CCNc1nc(Cl)nc(NC(C)C)n1`: “inactive”.
Turning to `C=CC#N`, the Potency result is “inactive”.
Consider `C=C(C)C(=O)OCC(CC)CCCC` (stereo not given), for which the “cytotoxicity increase” value is 0.176% (inactive).
`Cc1cc(Cl)ccc1OC(C)C(=O)O` (stereo not given): the Potency entry is “inactive”.
In the case of `CCCCC(CC)C(=O)Cl` (stereo not given), the Potency entry was “inactive”.
On to `COc1cc(-c2ccc(N)c(OC)c2)ccc1N`, for which the Potency result was “inactive”.
As for `O=P1(NCCCl)OCCCN1CCCl` (stereo not given), the Potency entry was “inactive”.
Consider `O=C(O)C(Br)Br`, for which the Potency entry is “inactive”.
The same measure, in the same setting: under `Cc1cccc(C)c1NC(=O)CN1CCCC1=O` stands “inactive”.
As for `[N-]=[N+]=CC(=O)OC[C@H](N)C(=O)O`, the “cytotoxicity increase” value is 1.18% [at 35.3 µM] (inactive).
Regarding `OCc1ccco1`, the Potency entry is “inactive”.

A further assay in a line: A CellTox Green Cytotoxicity Assay to monitor cytotoxicity in HepG2 cells - 0 hour (AID 1224882). Also: nearly all actives have a fitted effect of over 35% in size. Also: potency is read from the fitted curve at half-maximal effect. To be noted: CellTox Green fluorescence; series mostly up to 76.8 µM; cytotoxicity: at the top concentration. In outline:
(§1)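 Fluorescent DNA-binding dye, 600 HepG2 cells/well, 5 h preincubation then compound in DMSO; same plates read at 0–40 h, 37 C.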
In the case of `CN(C)CCC#N`, the Potency entry was “inactive”.
As for `CCCOC(=O)c1ccccc1C(=O)OCCC`, the Potency result was “inactive”.
As to `CNC(=O)Oc1cccc2ccccc12`, the Potency result is “inactive”.
The same measure, in the same setting: the same measure for `O=C(O)C1C(C(=O)O)C2(Cl)C(Cl)=C(Cl)C1(Cl)C2(Cl)Cl` (stereo not given): “inactive”.
Turning to `c1ccc2c(c1)CCCC2`, the Potency entry is “inactive”.
Regarding `O=[N+]([O-])c1ccc(Cl)cc1`, the Potency entry is “inactive”.
On to `CC(C)(C)C(=O)CCl`, for which the Potency entry is “inactive”.
As for `Nc1nc(N)nc(NC2CC2)n1`, the Potency entry is “inactive”.
Same read-out and setting: under `CN(C)C(=O)C(c1ccccc1)c1ccccc1` stands “inactive”.
Consider `C/C=C/c1ccc2c(c1)OCO2`, for which the Potency result was “inactive”.
As to `COP(=S)(OC)SCN1C(=O)c2ccccc2C1=O`, the Potency entry was “inactive”.
The same measure, in the same setting: the same measure for `CC[N+](=O)[O-]`: “inactive”; for `Sc1ccccc1`: “inactive”.
With `CCSC(=O)N1CCCCCC1`, the Potency entry was “inactive”.
Take `Cl[C@H]1OCCO[C@@H]1Cl`: the Potency result was “inactive”.
With `C=CC(=O)OCC(CC)CCCC` (stereo not given), the Potency result was “inactive”.
With `O=[N+]([O-])c1cc([As](=O)(O)O)ccc1O`, the Potency result is “inactive”.
In the case of `CCOc1ccc(N)cc1`, the Potency entry is “inactive”.
Consider `Nc1ccc(N)cc1`, for which the Potency entry is “inactive”.
`CCNc1nc(Cl)nc(NC(C)C)n1`: the Potency result was “inactive”.
On to `C=CC#N`, for which the Potency result is “inactive”.
For the compound `C=C(C)C(=O)OCC(CC)CCCC` (stereo not given), the Potency entry was “inactive”.
Consider `Cc1cc(Cl)ccc1OC(C)C(=O)O` (stereo not given), for which the Potency result was “inactive”.
On to `CCCCC(CC)C(=O)Cl` (stereo not given), for which the Potency entry is “inactive”.
The same measure, in the same setting: the same measure for `COc1cc(-c2ccc(N)c(OC)c2)ccc1N`: “inactive”.
Still for that read-out and setting: under `O=P1(NCCCl)OCCCN1CCCl` (stereo not given) stands “inactive”; under `O=C(O)C(Br)Br`, “inactive”; under `Cc1cccc(C)c1NC(=O)CN1CCCC1=O`, “inactive”.
As to `[N-]=[N+]=CC(=O)OC[C@H](N)C(=O)O`, the Potency was 34.7 µM (active) and inactive.
As to `OCc1ccco1`, the Potency entry is “inactive”.

The next assay in a line: A CellTox Green Cytotoxicity Assay to monitor cytotoxicity in HepG2 cells - 32 hour (AID 1224883). Also: nearly all actives have a fitted effect of over 50% in size. Also: potency is read from the fitted curve at half-maximal effect. To be noted: CellTox Green fluorescence; series mostly up to 76.8 µM; cytotoxicity increase: at the top concentration. In outline:
as §1
For the compound `CN(C)CCC#N`, the Potency result is “inactive”.
For `CCCOC(=O)c1ccccc1C(=O)OCCC`, the Potency result is “inactive”.
Still for that read-out and setting: the same measure for `CNC(=O)Oc1cccc2ccccc12`: “inactive”.
The same measure, in the same setting: the same measure for `O=C(O)C1C(C(=O)O)C2(Cl)C(Cl)=C(Cl)C1(Cl)C2(Cl)Cl` (stereo not given): “inactive”.
For `c1ccc2c(c1)CCCC2`, the Potency result was “inactive”.
As for `O=[N+]([O-])c1ccc(Cl)cc1`, the “cytotoxicity increase” value was -12.3% (inactive).
Turning to `CC(C)(C)C(=O)CCl`, the Potency result was “inactive”.
On to `Nc1nc(N)nc(NC2CC2)n1`, for which the Potency entry was “inactive”.
As to `CN(C)C(=O)C(c1ccccc1)c1ccccc1`, the Potency result was “inactive”.
Still for that read-out and setting: the same measure for `C/C=C/c1ccc2c(c1)OCO2`: “inactive”; for `COP(=S)(OC)SCN1C(=O)c2ccccc2C1=O`: “inactive”.
Still for that read-out and setting: the same measure for `CC[N+](=O)[O-]`: “inactive”; for `Sc1ccccc1`: “inactive and 43.6 µM (active)”; for `CCSC(=O)N1CCCCCC1`: “inactive”.
On to `Cl[C@H]1OCCO[C@@H]1Cl`, for which the Potency entry is “inactive”.
Turning to `C=CC(=O)OCC(CC)CCCC` (stereo not given), the Potency result was “inactive”.
Consider `O=[N+]([O-])c1cc([As](=O)(O)O)ccc1O`, for which the Potency result was “inactive”.
As for `CCOc1ccc(N)cc1`, the Potency entry is “inactive”.
On the same count and under the same terms, under `Nc1ccc(N)cc1` stands “inactive”.
For `CCNc1nc(Cl)nc(NC(C)C)n1`, the Potency result was “inactive”.
Regarding `C=CC#N`, the Potency result is “inactive”.
Turning to `C=C(C)C(=O)OCC(CC)CCCC` (stereo not given), the Potency entry is “inactive”.
Same read-out and setting: under `Cc1cc(Cl)ccc1OC(C)C(=O)O` (stereo not given) stands “inactive”; under `CCCCC(CC)C(=O)Cl` (stereo not given), “inactive”.
On to `COc1cc(-c2ccc(N)c(OC)c2)ccc1N`, for which the Potency entry was “inactive”.
For `O=P1(NCCCl)OCCCN1CCCl` (stereo not given), the Potency entry was “inactive”.
Consider `O=C(O)C(Br)Br`, for which the Potency entry was “inactive”.
Same read-out and setting: under `Cc1cccc(C)c1NC(=O)CN1CCCC1=O` stands “inactive”; under `[N-]=[N+]=CC(=O)OC[C@H](N)C(=O)O`, 38.9 µM (active) and inactive; under `OCc1ccco1`, “inactive”.
